Rows were chosen to be rich in hits. Some 3.1% of all compounds tested hit in one or more screens of this group.
BRCA1 expr act = increases BRCA1 expression; MCF7-BRCA1-FFLuc reporter, luminescence, 48 h; response scale: scaled: vehicle 0%, 10 µM genistein 100%; Potency, µM (top dose mostly 46.1 µM), for the others: at the highest dose activation, usual class: activators; actives 1.1% (n = 380,000); further: potency means the concentration at half of the fitted maximal effect; nearly all actives have a fitted effect of over 80% in size
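Activators of BRCA1 expression were detected as increased firefly luciferase luminescence in engineered MCF7 cells after 48 h compound incubation. Signals were scaled to genistein 10 microM as full activation.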
ELG1 DNA repair = inhibitors of ELG1-dependent DNA repair in HEK293T cells | HEK293T ELG1-luciferase reporter, luminescence, 16 h; DNA damage induced by 5-fluorouridine | Potency, µM (series often up to 46.1 µM), for inactives: top-dose activity change, negative = inhibition, most hits filed as inhibitors | actives 2.3% (n = 330,000); further: potency means the concentration at half of the fitted maximal effect; on the % scale 0 is the no-effect control and ±100 the full control effect; nearly all actives have a fitted effect of over 55% in size
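Luminescence from the luciferase reporter, measured 30 min after ONE-Glo reagent at room temperature, was the read-out. Beforehand, 2,000 cells per well were exposed for 16 hr at 37 °C to 5-fluorouridine together with compound or vehicle.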
IL-2 act = IL-2 activation | activation, % (series mostly up to about 46 µM) | actives 0.065% (n = 360,000) | IL-2 activation reporter assay, cell-based qHTS; stimulated with anti-CD3/CD4/CD28 beads; in transgenic mouse T cells; in the data active means activation above about 50%; inconclusive means mostly about 30% to 49%; further: 0% is about no effect
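Readout is EGFP and DsRed signal by fluorescent plate cytometry after 18 h at 37 degrees C. Transgenic mouse T cells (750/well) received compound for 60 min before bead stimulation (anti-CD3, anti-CD4, anti-CD28); memory T cells served as non-tolerant control.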
Nrf2 activator = activates Nrf2 signaling. AREc32 ARE-luciferase reporter (MCF7-derived line), luminescence, 24 h. Potency, µM (highest dose often 46.1 µM), for inactives: top-dose activation, actives largely listed as activators. actives 0.31% (n = 410,000). AID 624171; further: potency means the concentration at half of the fitted maximal effect; % of control where 0% means no effect; nearly all actives have a fitted effect of over 65% in size
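ARE activation measured as luciferase luminescence (Steady-Glo, 30 min RT) in AREc32_Fluc cells after 24 hr compound exposure at 37 deg C, 5% CO2; cells seeded overnight at 1000/well in OPTI-MEM, 5% FBS.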
Starred values were filed as active, the others as inactive; ? = inconclusive; nt = no result shown; [ ] = another dose, or the depositor's remark. Unless noted, the call rests on the fitted dose curve; in most records, active means well fitted curve in the direction sought with a large enough effect; inconclusive means small, poorly fitted or top-dose-only effect, or another doubt; inactive means no such curve, though single readings can be large; an effect the other way counts as inactive or inconclusive.

SMILES	BRCA1 expr act	ELG1 DNA repair	IL-2 act	Nrf2 activator
O=C(NCCCN1CCOCC1)c1ccc(-n2nc(C(F)(F)F)cc2-c2cccs2)cc1	-15%	15µM*	-3	0%
Cc1ccc(C)c(NC(=O)CCCN2C(=O)C(c3ccccc3)Oc3cccnc32)c1 (configuration not stated)	-4%	nt	nt	0%
CC(=O)c1cccc(OC(=O)c2cc(S(=O)(=O)N3CCOCC3)ccc2N2CCCC2)c1	-18%	9.2µM*	1	0%
NC(=O)C(C(=O)/C=C/c1ccc(Cl)cc1)=C1SCCS1	-55%	?	0	7.9µM*
Cc1nc(N2CCCC2)ncc1C(=O)Nc1ccccc1	nt	nt	nt	0%
N#CCCn1cc(/C=N/NC(N)=S)c(-c2ccc(-c3ccccc3)cc2)n1	-48%	26µM*	-1	6%
Cc1ccc(CNC(=O)c2ccc(C)s2)cc1	13µM*	nt	0	1%
O=C(NCc1ccc(F)cc1F)[C@@H]1CCCN1C(=O)[C@@H]1CCCN1C(=O)c1ccc(Cl)cc1	-13%	nt	-1	0%
CCc1ccc(NC(=O)CSc2nc3cc(C(=O)OC)ccc3c(=O)n2Cc2ccco2)cc1	-3%	?	-3	0%
Cc1ccc(-c2cc(C(=O)N3CCN(S(=O)(=O)c4ccc(Br)s4)CC3)[nH]n2)c(C)c1	nt	nt	nt	-1%
O=C(CSc1ccccc1)NC1CCCCCCC1	10µM*	?	-5	2%
Cc1ccc2[nH]c3c(N4CCN(Cc5ccc6c(c5)OCO6)CC4)ncnc3c2c1	nt	23µM*	nt	nt
CC(=O)Nc1ccc2[nH]ccc2c1	-4%	21%	0	-1%
Fc1cccc(CN2CCc3nc(Nc4ccc5c(c4)OCCO5)ncc3C2)c1F	nt	nt	nt	6%
COc1ccc(C(C)NC(=O)Nc2ccc(C(C)=O)cc2)cc1OC (configuration not stated)	11µM*	?	-1	2%
O=C(CSc1ccc(Cl)cc1)Nc1ccccc1N1CCN(C(=O)c2ccc(Cl)cc2)CC1	-30%	23µM*	-4	-1%
CCOc1ccccc1NC(=O)c1nn(-c2ccc(C)cc2)c(=O)n(C)c1=O	nt	nt	nt	0%
COc1cc2ncnc(NCCc3ccccc3)c2cc1OC	-39%	?	-1	6%
Cc1cc([N+](=O)[O-])cc(/C=N\NC(=O)C2COc3ccccc3O2)c1O (configuration not stated)	-47%	21µM*	1	3%
CCn1c(COc2cccc(C)c2C)nnc1SCC(=O)N1CCN(c2ccc(OC)cc2)CC1	1%	10µM*	-2	0%
N#Cc1c2ccc(O)cc2n2ccccc12	54%	4.1µM*	7	0%
N#CC(C#N)=Cc1cc2ccccc2nc1N1CCOCC1	-10%	20%	-1	11%
O=C(Nc1nn(Cc2ccc(Cl)cc2)cc1Br)c1ccc(COc2ccccc2Cl)o1	-55%	18µM*	-1	-1%
Cc1c(O)ccc2c(CN(C)Cc3ccccc3)cc(=O)oc12	-2%	13µM*	-6	0%
CC(/C=N/N1CCN(c2ccccc2)CC1)=C\c1ccco1	6.3µM*	?	-1	2%
SMILES	BRCA1 expr act	ELG1 DNA repair	IL-2 act	Nrf2 activator
COc1ccccc1CCNC(=O)c1ccc(-c2nc(CSc3ccc(C)cc3)c(C)o2)cc1	nt	nt	nt	5%
Cc1ccc(CSc2ncnc3c2cnn3-c2ccccc2)cc1	58%	?	0	3%[9.22 µM]
COCC(C)NC(=O)c1noc2c1CCc1cc(OC)ccc1-2 (configuration not stated)	?	?	0	0%
O=C(CCCn1c(=S)[nH]c2cc3c(cc2c1=O)OCO3)N1CCN(c2ccccc2F)CC1	-6%	23µM*	2	1%
O=C(CN1CCN(c2ccc(O)cc2)CC1)Nc1ccc(SC(F)F)cc1	-49%	9.2µM*	1	0%
FC(F)(F)COc1nc(N2CCOCC2)nc(N(c2ccccc2)c2ccccc2)n1	-56%	?	-2	5%
COc1cccc(-c2cc3nc(-c4ccccc4)cc(N4CCCC(O)C4)n3n2)c1 (configuration not stated)	-71%	16µM*	1	-1%
O=C(NCc1ccccc1)c1noc2c1CCCC2	-40%	24%	-1	0%
O=C(NCC[C@@H]1CC[C@@H](NS(=O)(=O)Cc2ccccc2)[C@@H](CO)O1)C1CC1	nt	nt	0	nt
Cc1ccc(OCC(=O)NC(=S)Nc2ccccn2)c(Br)c1	11µM*	?	-2	3%
CCOC(=O)C(CC)Sc1nc2c(c(=O)[nH]c(=O)n2C)n1CCc1ccccc1 (configuration not stated)	-26%	8.2µM*	0	3%
Cc1ccc(S(=O)(=O)N(C)C)cc1NC(=O)c1c(-c2c(F)cccc2Cl)noc1C	-12%	26µM*	3	-1%
COc1ccc(Oc2c(Cl)cnn(-c3ccc(C)cc3)c2=O)cc1	-20%	6%	0	13µM*
COc1ccc(Cl)cc1N=C1NC(=O)CC(C(=O)Nc2ccccc2C(F)(F)F)S1 (configuration not stated)	-6%	nt	nt	0%
O=C(Nc1ccc(Br)cn1)c1ccc(Br)s1	?	?	0	11%
O=C(Nc1ccc(C(=O)N2CCOCC2)cc1)Nc1cccc(Cl)c1	11µM*	8%	-2	5%
CCN(C(=O)CSc1ncc2c(n1)-c1cc(Cl)ccc1N(Cc1ccccc1)S2(=O)=O)c1cccc(C)c1	10%	nt	nt	0%
N#Cc1c(NCCN)nc(NCc2ccccc2)c2c1CCN(Cc1ccccc1)C2	-1%	13µM*	-4	0%
CC(=O)Nc1ccc(S(=O)(=O)N2CCN=C2c2ccccc2)cc1	-1%	8.2µM*	-1	0%
CCSc1ncc(Cl)c(C(=O)N(Cc2ccccc2)c2ccc(OC)cc2)n1	nt	nt	nt	2%
CCC(=O)Nc1ccc(N2CCN(C(=O)c3ccco3)CC2)c(Cl)c1	0%	?	2	3%
COc1cccc(-n2nnnc2SCC(=O)Nc2nc3c(s2)CCCC3)c1	-9%	?	0	8%
COc1ccc(NC(=O)Cn2c(=O)oc3cc(S(=O)(=O)NCc4ccccc4)ccc32)c(OC)c1	nt	nt	nt	-1%
Cc1cccc2c(=O)c(C(=O)NCc3cccs3)c[nH]c12	13µM*	nt	-1	3%
COc1cccc(CN2CCC2(C)C(=O)Nc2cccc(Oc3ccccc3)c2)c1F (configuration not stated)	-54%	nt	-1	3%
COc1cccc(-c2ccc3c(N)c(C(=O)NCc4ccc(Cl)cc4)sc3n2)c1	-42%	nt	nt	-1%
Cc1ccc(OCCSc2nc3ccc(NC(=O)c4ccc5c(c4)OCO5)cc3s2)cc1	0%	nt	nt	0%

Screening results: PubChem BioAssay, National Center for Advancing Translational Sciences (NCATS)
